# Compounds with a hit are over-represented: about 6.1% of the library has one in this group of screens.
# ATXN2 expr inh = Primary qHTS for Inhibitors of ATXN expression. HEK-293 ATXN2-luciferase reporter, luminescence, 24 h. Potency, µM (titrated, usually from 57 µM), inactives show at the highest dose activity change, negative = inhibition, actives largely listed as inhibitors. 360,000 tested, 0.72% active; further: on the % scale 0 is the no-effect control and ±100 the full control effect; nearly all actives have a fitted effect of over 55% in size
#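 qHTS (up to 57 uM final) was run with 24 h compound exposure of reporter cells at 37 °C. Each well was multiplexed: SteadyGlo luminescence measured ATXN2-luciferase expression after a fluorogenic Gly-Phe-AFC viability readout (25 uM final).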
# Gal4-VP16 FLuc = VP16 counterscreen qHTS for inhibitors of ROR gamma transcriptional activity; 310,000 tested, 3.5% active; AID 2546, 2010; Potency, µM (titrated, usually from 53.6 µM), for inactives: at the top dose activity, negative = inhibition, usual class: inhibitors; Drosophila S2 Gal4-VP16 UAS-luciferase, luminescence, 20 h;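 further: Gal4-VP16 expression switched on by copper sulfate through the metallothionein promoter; on the % scale 0 is the no-effect control and ±100 the full control effect; nearly all actives have a fitted effect of over 50% in size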
# RORgamma inh = qHTS for inhibitors of ROR gamma transcriptional activity; Nuclear receptor ROR-gamma (Mus musculus), P51450; Potency, µM (top dose mostly 53.6 µM), without a hit: at the top dose activity change, negative = inhibition, most hits filed as inhibitors; 310,000 tested, 5.4% active; Drosophila S2 Gal4-RORgamma UAS-luciferase reporter, 20 h; further: on the % scale 0 is the no-effect control and ±100 the full control effect; nearly all actives have a fitted effect of over 60% in size
# Target sequence (P51450 whole entry, looked up, the tested form may be a part): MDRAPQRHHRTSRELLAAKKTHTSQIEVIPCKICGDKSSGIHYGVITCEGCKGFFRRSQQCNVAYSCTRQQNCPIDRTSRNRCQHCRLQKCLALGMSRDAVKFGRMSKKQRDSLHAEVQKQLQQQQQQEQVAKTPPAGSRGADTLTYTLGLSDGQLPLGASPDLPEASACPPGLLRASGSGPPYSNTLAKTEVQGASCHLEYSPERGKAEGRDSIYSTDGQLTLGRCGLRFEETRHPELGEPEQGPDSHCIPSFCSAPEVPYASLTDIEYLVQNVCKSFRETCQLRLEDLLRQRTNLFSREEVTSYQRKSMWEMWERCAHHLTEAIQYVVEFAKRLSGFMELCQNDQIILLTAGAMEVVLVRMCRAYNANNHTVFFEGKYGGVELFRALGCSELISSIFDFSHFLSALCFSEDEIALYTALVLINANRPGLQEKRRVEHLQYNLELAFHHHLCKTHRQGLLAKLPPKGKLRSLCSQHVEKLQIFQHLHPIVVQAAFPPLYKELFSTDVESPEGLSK
#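 Compounds are pin-transferred onto Drosophila Schneider cells expressing a copper-inducible Gal4–ROR gamma transactivation domain fusion. After 1 hr, copper sulfate is added to 700 uM final; luciferase is read 20 hr later.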
# HepG2 viability = qHTS for Inhibitors of TGF-b: Cytotox Counterscreen | HepG2 CAGA-GFP viability, ATP luminescence, 18 h | AID 588856, 2011 | Potency, µM (top dose mostly 46.1 µM), inactives show at the top dose activity change, negative = cytotoxicity, hits mostly cytotoxic | 410,000 tested, 0.76% active
#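 HepG2 CAGA-GFP cells (1000/well, DMEM with 1% FBS) received compound, then TGF-beta at 500 pg/mL final, and were incubated 18 hours at 37 degrees C. Viability was read by CellTiter-Glo luminescence. Media-only wells were set as complete cell-killing and DMSO as no toxicity.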
# TGFb inhibitor = qHTS for Inhibitors of TGF-b; AID 588855, 2011; 410,000 tested, 1.2% active; Potency, µM (series often up to 46.1 µM), for inactives: at the highest dose activity, negative = inhibition, actives largely listed as inhibitors; HepG2 CAGA-GFP TGF-b/SMAD3 reporter, GFP fluorescence, 18 h; TGF-beta stimulated, 500 pg/mL final; further: on the % scale 0 is the no-effect control and ±100 the full control effect; nearly all actives have a fitted effect of over 65% in size
#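 Using HEPG2 CAGA-GFP reporter cells at 1000 cells/well, we pinned test compounds, stimulated with recombinant TGF-beta (500 pg/mL final) and measured total well GFP after 18 h.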
# S2 tox = Viability Counterscreen for Primary qHTS for Inhibitors of ATXN expression; S2 cells (HEK-293 line with an ATXN2-luciferase reporter) viability, CellTiter-Fluor protease fluorescence, 24 h; Potency, µM (doses to about 56.7 µM), usual class: cytotoxic; 400,000 tested, 0.49% active; AID 651635, 2014; further: nearly all actives have a fitted effect of over 40% in size
# Numbers without * were called inactive; i = inactive; ? = inconclusive; nt = no result shown; [ ] = remark or other dose. The call rests on the fitted dose curve; in most records, active means well fitted curve in the direction sought with a large enough effect; inconclusive means small, poorly fitted or top-dose-only effect, or another doubt; inactive means no such curve, though single readings can be large; an effect the other way counts as inactive or inconclusive. Potency means the concentration at half of the fitted maximal effect.
SMILES,ATXN2 expr inh,Gal4-VP16 FLuc,RORgamma inh,HepG2 viability,TGFb inhibitor,S2 tox
CC(C)(C)OC[C@H](NC(=O)c1[nH]cnc1C(=O)Nc1ccccc1F)C(=O)OC(C)(C)C,?,nt,nt,20µM*,?,nt
CCOC(=O)c1cc2c(=Cc3ccc(N(C)C)cc3)c3ccccc3n2[n+]1C,?,nt,nt,-39%,?,nt
Clc1ccc2nc(-c3ccccc3)cn2c1,4%,?,11µM*,-20%,0%,i
O=C1c2ccccc2-c2cccnc21,-6%,?,?,-8%,-8%,i
C1=Cc2ccccc2/C1=C(\Cc1ccncc1)Oc1ccncc1,nt,nt,nt,-37%,-7%,nt
CCOCCCNC(=S)NCCNc1nc2c(C)cccc2cc1C#N,?,3.2µM*,0.25µM*,-49%,?,i
Cc1cccc(-c2nc(CSCC(=O)N3CCN(c4ccccc4)CC3)c(C)o2)c1,nt,nt,nt,-27%,11µM*,nt
Cc1ccc(-c2csc(N/N=C/C=C/c3ccccc3)n2)cc1,2%,?,2.8µM*,-33%,-4%,i
CN(C)c1ccc(/C=N/NC(=O)COc2ccccc2)cc1,17%,-2%,-1%,-23%,-8%,i
COc1ccc(-c2nc(CSCC(=O)N3CCN(c4ccc(OC)cc4)CC3)c(C)o2)cc1,nt,nt,nt,-14%,?,nt
CC(C)(C(O)c1ccc([N+](=O)[O-])cc1)[N+](=O)[O-] (stereo not given),nt,13%,11%,nt,nt,nt
Cc1ccc(CN2CCOc3ccc(CN4CCN(CCO)CC4)cc3C2)s1,nt,nt,nt,nt,nt,i
CCC1CCc2c(sc(NC(=O)C3c4ccccc4Oc4ccccc43)c2C#N)C1 (stereo not given),12%,nt,nt,-20%,0%,i
Cc1cnc(NC(=O)CN2CCN(c3ccccn3)CC2)s1,8.9µM*,3%,27%,-22%,?,?
CCN(CC)c1ccc(C2C(C(=O)Nc3ccccc3C)=C(C)Nc3ncnn32)cc1 (stereo not given),-2%,nt,nt,-32%,3%,i
COC(=O)C1=C(C(=O)OC)[C@@H]2N(Cc3ccccc3)c3ccccc3[C@@]23C[C@@H](C(=O)OC)N(C(=O)c2ccc(Br)cc2)C3=N1,?,6%,?,-10%,10µM*,?
COC(=O)c1ccc(NC(=O)N2CCN(Cc3cc(=O)n4nc(-c5ccc(C)cc5)sc4n3)CC2)cc1,10%,nt,nt,-2%,18%,?
CC(C)(C)c1cc(NCc2ccccn2)n2ncc(-c3ccc(Cl)cc3)c2n1,nt,?,0.56µM*,-12%,-13%,i
COc1ccc(OC)c(NC(=S)NCc2ccc(S(N)(=O)=O)cc2)c1,0%,22%,14%,4%,-7%,i
CCOC(=O)C1=NN(C(=O)c2cccc(Br)c2)C(O)(C(C)(C)C)C1 (stereo not given),nt,?,14µM*,nt,nt,nt
CCC(C(=O)Nc1ccc(F)cc1F)n1nc(-c2ccccc2)c2c(c1=O)CCCC2 (stereo not given),-15%,nt,nt,-28%,?,?
O=C(C[n+]1cccc(Br)c1)c1ccc(O)c(O)c1,nt,nt,nt,-22%,0%,nt
O=C(NCC(c1ccc2c(c1)OCO2)N1CCN(c2ccccc2F)CC1)c1ccccc1F (stereo not given),-15%,nt,nt,-4%,10µM*,?
O=C(NC(=S)Nc1cccc([N+](=O)[O-])c1)C1CCCCC1,10%,?,10µM*,-1%,-13%,i
O=C(CCC(=O)c1ccccc1)Nc1ccc(F)c(Cl)c1,4%,nt,nt,-13%,1%,i
SMILES,ATXN2 expr inh,Gal4-VP16 FLuc,RORgamma inh,HepG2 viability,TGFb inhibitor,S2 tox
COc1ccc(-c2nc(CSCC(=O)N3CCN(C)CC3)c(C)o2)cc1OC,3%,-4%,15%,3%,15%,i
Cc1ccc(C)c(N2CCN(C(=O)c3cc4c(=O)n(Cc5cccnc5)ccc4nc3C)CC2)c1,-24%,nt,nt,-43%,?,i
COc1ccc(NC(=S)NCc2ccc(F)cc2)c(OC)c1,nt,?,13µM*,-12%,-2%,i
COc1cccc(C(=O)Nc2c(C(=O)c3ccc(F)cc3)oc3ccccc23)c1,6%,nt,nt,-25%,0%,i
O=C(O)c1ccc(CN2C(=O)c3cccc4c([N+](=O)[O-])ccc(c34)C2=O)cc1,?,7.1µM*,?,-8%,59%,nt
COCCCNC(=S)N(Cc1ccccc1)Cc1ccccc1,-8%,?,16µM*,-2%,1%,i
O=c1c2ccccc2nc(COc2ccccc2)n1/N=C/c1cc([N+](=O)[O-])ccc1O,?,4µM*,5µM*,-26%,-24%,?
C=CCN1C[C@H](C(=O)N(CCCN(C)C)C(=O)NCC)C[C@@H]2c3cccc4[nH]cc(c34)C[C@H]21,-7%,nt,nt,nt,nt,?
COCc1ccc(CN2Cc3cc(Cl)ccc3OC(C)C2)o1 (stereo not given),nt,nt,nt,nt,nt,i
CCn1c(C(=O)N(C2CC2)C2CC2)cc2c3c(ncn3C)c(Nc3cc(C)n(C)n3)nc21,-1%,nt,nt,nt,nt,nt
Nc1c(C(=O)Nc2ccccc2Br)sc2nc(-c3cccs3)ccc12,?,nt,nt,-2%,-1%,nt
Cc1ccc(-c2cn3cccc(C)c3n2)cc1,-20%,-44%,11µM*,-20%,?,i
CC(NC(=O)C1CCOCC1)c1nnc2n1CCN(Cc1cc3c(cc1Cl)OCO3)CC2 (stereo not given),nt,nt,nt,nt,nt,i
Cc1ccc(-c2noc(/C=C/c3ccccc3)n2)cc1,51%,-1%,-20%,-28%,6%,i
CCn1c([N+](=O)[O-])nc2c1c(=O)[nH]c(=O)n2C,nt,18µM*,0.56µM*,-126%,10µM*,nt
CCc1ccccc1NC(=O)CN(Cc1ccccc1)S(=O)(=O)c1ccc(Br)cc1,-25%,nt,nt,-52%,?,i
COc1ccc2c(c1)-c1nc(-n3ncc(C(=O)NC[C@@H]4CCCN5CCCC[C@H]45)c3C)ncc1CC2,nt,nt,nt,nt,nt,25µM*
CCc1ccc(CSc2nccn2-c2ccccc2)cc1,0%,-28%,8.9µM*,0%,17%,i
CCC1CN(C(=O)N2CCC(C(=O)N3CCN(c4cc(C)ccc4C)CC3)CC2)c2ccccc2O1 (stereo not given),nt,nt,nt,-73%,10µM*,nt
COc1cccc(CCN2CCC(CNS(=O)(=O)c3cc(-c4cc(C)no4)ccc3C)CC2)c1,nt,1%,3%,-110%,16µM*,?
CCn1c(COc2ccc(C)cc2)nnc1SCc1nc2ccccc2[nH]1,-13%,?,13µM*,-30%,-1%,i
Cc1cc(NC(=O)CCCSc2nc(-c3ccco3)cc(C(F)(F)F)n2)no1,-20%,-3%,31%,-6%,-10%,i
